# Data taken from PubChem BioAssay (EPA / NIEHS).
# Records with an inconclusive call do not appear. Active and inactive are the calls of the source. The calls were made as follows, unless noted: active = hit-call score of the fitted dose curve at least 0.9, where 1 is the maximum; inactive = score below 0.9.
# Tests used:
# [1] = ACEA_ER_80hr: ACEA Biosciences xCELLigence Real-Time Cell Analysis on Estrogen Receptor Agonism for Proliferation (AID 2282667; active = hit-call score of the fitted dose curve at least 0.9, where 1 is the maximum); conditions: T47D proliferation, impedance (xCELLigence), 80 h
# How it was run: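 Cell-growth kinetics were measured by impedance in T47D cells treated continuously with compound (top 100 uM final, 1:4 steps, 8 points). Activity at 80 h was scored as signal gain over the DMSO baseline.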
# [2] = ATG_CRE_CIS: Attagene CIS-FACTORIAL HepG2 Assay for human cAMP Responsive Element (CRE) binding protein 3 (AID 2282926); conditions: HepG2 CRE cis-reporter, Attagene multiplexed mRNA; actives raise or lower the signal
# How it was run: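 We dosed HepG2 cells bearing multiple cis-promoter reporter units for 24 h and measured reporter mRNA by RT-PCR with capillary electrophoresis detection. Bidirectional concentration-response fitting used DMSO as negative control.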
# [3] = biological target: CCAAT/enhancer-binding protein beta (Homo sapiens) (UniProt P17676); test: ATG_C_EBP_CIS: Attagene CIS-FACTORIAL HepG2 Assay for human CCAAT/Enhancer Binding Protein (C/EBP) beta (AID 2282927); conditions: HepG2 Attagene cis-factorial transcription factor reporter; actives raise or lower the signal
# Sequence of CCAAT/enhancer-binding protein beta (Homo sapiens) (P17676 whole entry, looked up, the tested form may be a part): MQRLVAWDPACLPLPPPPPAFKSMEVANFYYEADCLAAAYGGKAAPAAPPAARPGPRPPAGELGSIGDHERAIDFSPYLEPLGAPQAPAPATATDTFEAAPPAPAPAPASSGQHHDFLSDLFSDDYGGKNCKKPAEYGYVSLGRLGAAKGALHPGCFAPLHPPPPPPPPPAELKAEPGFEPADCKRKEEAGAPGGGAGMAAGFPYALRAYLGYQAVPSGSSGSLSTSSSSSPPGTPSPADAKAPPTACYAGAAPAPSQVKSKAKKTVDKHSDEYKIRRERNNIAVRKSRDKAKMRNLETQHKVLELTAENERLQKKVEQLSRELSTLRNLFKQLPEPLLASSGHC
# How it was run: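 Chemical-treated HepG2 cells (24 h) bearing cis-regulated reporter constructs were processed for total RNA, then reverse transcription, PCR amplification, fluorescent primer extension and fragment analysis; gain- and loss-of-signal were fitted against DMSO.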
# [4] = ATG_CMV_CIS: Attagene CIS-FACTORIAL HepG2 Assay for human CMV (Internal Marker) (AID 2282928); conditions: HepG2 CMV promoter reporter, transcription factor profiling; actives raise or lower the signal;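 also: endpoint acts as a background internal control marker rather than a target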
# How it was run: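 Cell system: HepG2, transiently transfected multiple reporter units under cis promoters. Exposure: 24 h. Detection: RT-PCR, FAM labeling, HpaI digestion, capillary electrophoresis. Analysis: bidirectional, DMSO baseline.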
# [5] = ATG_DR4_LXR_CIS: Attagene CIS-FACTORIAL HepG2 Assay for human Liver X Receptor (LXR), DR4 submotif (AID 2282929); conditions: HepG2 Attagene DR4 cis-reporter, mRNA transcription; actives raise or lower the signal
# How it was run: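 Measures endogenous transcription factor activity via a DR4-driven reporter transcript in human HepG2 cells. Compounds incubated 24 h; mRNA quantified by RT-PCR and capillary electrophoresis, analysed as gain or loss of signal versus DMSO.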
# [6] = biological target: Aryl hydrocarbon receptor (Homo sapiens) (UniProt P35869); test: ATG_Ahr_CIS: Attagene CIS-FACTORIAL HepG2 Assay for human Aryl Hydrocarbon Receptor (Ahr) (AID 2282930); conditions: HepG2 AhR cis-factorial reporter transcription; actives raise or lower the signal
# Sequence of Aryl hydrocarbon receptor (Homo sapiens) (P35869 whole entry, looked up): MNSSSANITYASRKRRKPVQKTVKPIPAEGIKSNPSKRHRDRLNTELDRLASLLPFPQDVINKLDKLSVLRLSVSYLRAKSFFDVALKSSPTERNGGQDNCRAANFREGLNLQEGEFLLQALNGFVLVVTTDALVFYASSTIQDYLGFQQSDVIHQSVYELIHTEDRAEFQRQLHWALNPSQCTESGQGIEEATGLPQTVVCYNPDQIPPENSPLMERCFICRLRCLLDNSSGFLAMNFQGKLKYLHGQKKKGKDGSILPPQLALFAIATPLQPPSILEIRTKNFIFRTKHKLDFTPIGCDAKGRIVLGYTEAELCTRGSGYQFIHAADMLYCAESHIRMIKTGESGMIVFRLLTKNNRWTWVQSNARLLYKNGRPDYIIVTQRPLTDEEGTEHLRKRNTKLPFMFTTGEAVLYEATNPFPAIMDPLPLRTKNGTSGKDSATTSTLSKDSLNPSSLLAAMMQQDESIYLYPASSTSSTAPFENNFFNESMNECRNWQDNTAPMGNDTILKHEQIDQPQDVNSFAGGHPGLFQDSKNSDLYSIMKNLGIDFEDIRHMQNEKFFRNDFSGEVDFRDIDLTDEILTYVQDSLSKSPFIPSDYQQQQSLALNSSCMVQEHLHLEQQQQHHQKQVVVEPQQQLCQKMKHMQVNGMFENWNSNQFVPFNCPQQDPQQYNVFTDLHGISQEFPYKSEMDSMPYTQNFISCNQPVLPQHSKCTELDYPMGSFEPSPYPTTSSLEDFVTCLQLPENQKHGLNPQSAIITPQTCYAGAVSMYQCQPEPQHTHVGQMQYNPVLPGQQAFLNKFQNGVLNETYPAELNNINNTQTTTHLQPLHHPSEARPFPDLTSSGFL
# How it was run: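 Following 24 h of chemical dosing, transfected HepG2 liver cells with cis-driven reporter units were lysed for RNA; reporter mRNA was quantified via RT-PCR and capillary electrophoresis, and responses fitted bidirectionally from DMSO.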
# [7] = ATG_AP_1_CIS: Attagene CIS-FACTORIAL HepG2 Assay for human Activator Protein 1 (AP-1) (AID 2282931); conditions: HepG2 Attagene cis-factorial AP-1 reporter mRNA; actives raise or lower the signal
# How it was run: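 Bidirectional concentration-response fitting against DMSO controls. Underlying signal: reporter mRNA from cis-promoter constructs in transiently transfected HepG2, measured after 24 h by RT-PCR and capillary electrophoresis.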
# [8] = ATG_AP_2_CIS: Attagene CIS-FACTORIAL HepG2 Assay for human Activator Protein 2 (AP-2) (AID 2282932); conditions: HepG2 AP-2 cis-reporter, Attagene transcription factor profiling; actives raise or lower the signal
# How it was run: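 HepG2 cells were transiently transfected with multiple cis-promoter reporter transcription units and dosed for 24 h. Reporter mRNA was measured by RT-PCR with capillary electrophoresis fluorescence; bidirectional fits relative to DMSO baseline.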
# [9] = ATG_BRE_CIS: Attagene CIS-FACTORIAL HepG2 Assay for human Bone Morphogenetic Protein (BMP) Response Element (BRE) (AID 2282933); conditions: HepG2 BMP response element reporter, Attagene transcription factor profiling; actives raise or lower the signal
# How it was run: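 Transient MRTU transfection of human HepG2 liver cells; 24 h compound treatment; total RNA isolated, reverse-transcribed, PCR-amplified, 6-FAM labelled, HpaI-cut, capillary electrophoresis. DMSO = negative control/baseline, bidirectional fit.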
# [10] = biological target: Retinoic acid receptor alpha (Homo sapiens) (UniProt P10276); test: ATG_DR5_RAR_CIS: Attagene CIS-FACTORIAL HepG2 Assay for human Retinoic Acid Receptor Alpha (RARE), DR5 submotif (AID 2282934); conditions: HepG2 Attagene cis-factorial RARE DR5 reporter, mRNA; actives raise or lower the signal
# Sequence of Retinoic acid receptor alpha (Homo sapiens) (P10276 whole entry, looked up): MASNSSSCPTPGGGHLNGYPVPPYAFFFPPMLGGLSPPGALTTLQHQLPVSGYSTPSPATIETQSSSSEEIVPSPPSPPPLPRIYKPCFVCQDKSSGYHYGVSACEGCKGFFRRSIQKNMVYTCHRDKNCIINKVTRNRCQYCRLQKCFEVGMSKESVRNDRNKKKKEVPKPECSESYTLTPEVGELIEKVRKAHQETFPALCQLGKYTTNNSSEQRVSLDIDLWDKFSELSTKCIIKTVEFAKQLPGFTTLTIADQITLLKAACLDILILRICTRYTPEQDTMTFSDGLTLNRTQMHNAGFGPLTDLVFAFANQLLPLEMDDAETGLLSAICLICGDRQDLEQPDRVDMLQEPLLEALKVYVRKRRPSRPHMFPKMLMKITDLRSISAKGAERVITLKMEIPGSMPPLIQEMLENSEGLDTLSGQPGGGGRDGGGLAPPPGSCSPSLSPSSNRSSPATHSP
# How it was run: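 Transfected HepG2 reporter cells are exposed to chemicals for 24 h. Then RNA is extracted and the DR5 element reporter transcript is measured by RT-PCR and capillary electrophoresis, with bidirectional curve fitting relative to DMSO.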
# [11] = biological target: Transcription factor E2F1 (Homo sapiens) (UniProt Q01094); test: ATG_E2F_CIS: Attagene CIS-FACTORIAL HepG2 Assay for human E2F Transcription Factor 1 (AID 2282935); conditions: HepG2 Attagene cis-reporter, E2F reporter RNA transcripts; actives raise or lower the signal
# Sequence of Transcription factor E2F1 (Homo sapiens) (Q01094 whole entry, looked up): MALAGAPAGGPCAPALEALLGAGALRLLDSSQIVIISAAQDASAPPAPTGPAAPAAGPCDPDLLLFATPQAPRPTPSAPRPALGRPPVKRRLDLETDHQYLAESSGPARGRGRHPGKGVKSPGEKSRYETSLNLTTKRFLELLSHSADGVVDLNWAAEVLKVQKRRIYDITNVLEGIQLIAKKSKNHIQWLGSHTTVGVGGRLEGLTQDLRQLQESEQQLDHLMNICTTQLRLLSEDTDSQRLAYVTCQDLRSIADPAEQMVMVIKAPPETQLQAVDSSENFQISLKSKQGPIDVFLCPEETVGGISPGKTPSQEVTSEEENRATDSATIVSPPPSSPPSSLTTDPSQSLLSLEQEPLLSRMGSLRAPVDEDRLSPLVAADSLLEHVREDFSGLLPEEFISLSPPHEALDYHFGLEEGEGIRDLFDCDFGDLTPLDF
# How it was run: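 HepG2 cells transiently transfected with multiplexed cis-element reporter units, dosed for 24 h. Reporter mRNA measured by RT-PCR, 6-FAM primer-extension labeling, HpaI digestion and capillary electrophoresis; bidirectional fit versus DMSO baseline.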
# [12] = ATG_E_Box_CIS: Attagene CIS-FACTORIAL HepG2 Assay for human Enhancer Box (E-box) (AID 2282936); conditions: HepG2 E-box cis-reporter transcription, actives raise or lower the signal
# How it was run: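 HepG2 cells transiently transfected with multiplexed cis-element reporter units sensing endogenous transcription factor activity; 24 h compound exposure. Reporter mRNA measured by RT-PCR, 6-FAM primer extension, HpaI digestion and capillary electrophoresis; bidirectional fit versus DMSO.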
# [13] = ATG_M_61_CIS: Attagene CIS-FACTORIAL HepG2 Assay for M61 Transcription Factor (Internal Marker) (AID 2282937); conditions: HepG2 Attagene CIS-FACTORIAL M61 internal marker reporter; actives raise or lower the signal
# How it was run: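 Fluorescence from labelled cDNA fragments, separated by capillary electrophoresis, quantifies reporter induction. HepG2 cells bearing transiently transfected cis-promoter MRTUs were incubated with test chemical for 24 h; DMSO defined baseline for gain/loss fitting.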
# [14] = ATG_EGR_CIS: Attagene CIS-FACTORIAL HepG2 Assay for human Early Growth Response 1 (EGR1) (AID 2282938); conditions: HepG2 Attagene CIS-FACTORIAL EGR reporter mRNA; actives raise or lower the signal
# How it was run: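 Cell-based multiplex transcription assay: HepG2 carrying transfected cis-element reporter units, 24 h chemical treatment. Fluorescence from capillary electrophoresis of RT-PCR products gives mRNA levels; fitting is bidirectional relative to DMSO.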
# [15] = ATG_M_19_CIS: Attagene CIS-FACTORIAL HepG2 Assay for M19 Transcription Factor (Internal Marker) (AID 2282939); conditions: HepG2 Attagene CIS-FACTORIAL M19 internal marker reporter; actives raise or lower the signal
# How it was run: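 Transfect HepG2 with MRTU reporter library → dose chemical, 24 h → isolate total RNA, reverse-transcribe with oligo(dT) → PCR, 6-FAM label, HpaI cut (2 h, 37 C) → capillary electrophoresis. Bidirectional fit vs DMSO.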
# [16] = ATG_ERE_CIS: Attagene CIS-FACTORIAL HepG2 Assay for Estrogen Response Element (ERE) (AID 2282940); conditions: HepG2 ERE cis-reporter, Attagene RNA transcript; actives raise or lower the signal
# How it was run: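 Transient MRTU transfection of human HepG2; cis-element promoters; 24 h dosing; total RNA → RT (oligo dT) → PCR → 6-FAM primer extension → HpaI digest → CE fluorescence. Bidirectional fit, DMSO baseline.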
# [17] = ATG_Ets_CIS: Attagene CIS-FACTORIAL HepG2 Assay for human Erythroblast Transformation Specific (ETS) (AID 2282941); conditions: HepG2 ETS cis-reporter transcription, actives raise or lower the signal
# How it was run: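 After transient cis-reporter transfection, HepG2 cells receive test chemical for 24 h. Reporter mRNA levels, measured by RT-PCR and capillary electrophoresis fluorescence, are analysed bidirectionally relative to the DMSO baseline.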
# [18] = biological target: Hepatocyte nuclear factor 3-beta (Homo sapiens) (UniProt Q9Y261); test: ATG_FoxA2_CIS: Attagene CIS-FACTORIAL HepG2 Assay for human Forkhead box A2 (FOXA2) (AID 2282942); conditions: HepG2 cis-reporter transcription factor activity, 24 h; actives raise or lower the signal
# Sequence of Hepatocyte nuclear factor 3-beta (Homo sapiens) (Q9Y261 whole entry, looked up): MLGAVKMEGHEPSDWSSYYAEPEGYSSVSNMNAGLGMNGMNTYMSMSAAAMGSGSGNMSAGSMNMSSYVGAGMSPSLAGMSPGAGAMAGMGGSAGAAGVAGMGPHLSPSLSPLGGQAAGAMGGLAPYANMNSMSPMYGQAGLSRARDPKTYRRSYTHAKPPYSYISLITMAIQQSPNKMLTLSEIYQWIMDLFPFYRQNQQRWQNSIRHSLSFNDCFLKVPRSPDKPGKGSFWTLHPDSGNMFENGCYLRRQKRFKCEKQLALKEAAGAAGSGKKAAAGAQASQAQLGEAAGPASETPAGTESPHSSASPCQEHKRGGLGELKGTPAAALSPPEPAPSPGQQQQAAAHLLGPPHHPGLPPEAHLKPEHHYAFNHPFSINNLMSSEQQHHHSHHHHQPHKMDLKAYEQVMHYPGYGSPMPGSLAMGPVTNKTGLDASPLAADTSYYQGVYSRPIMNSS
# How it was run: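 In transiently transfected human HepG2 cells, promoter-driven reporter mRNA levels after 24 h chemical exposure are determined via RT-PCR with capillary electrophoresis. DMSO serves as baseline for bidirectional fitting.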
# [19] = ATG_FoxO_CIS: Attagene CIS-FACTORIAL HepG2 Assay for human Forkhead box O (FoxO) (AID 2282943); conditions: HepG2 Attagene cis-reporter, FoxO element, mRNA; actives raise or lower the signal
# How it was run: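 24 h chemical exposure, HepG2 with transient cis-MRTU transfection. RNA extraction, oligo(dT) RT, reporter-specific PCR, primer-extension labelling, HpaI digestion, CE fragment analysis; bidirectional fit, DMSO baseline.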
# [20] = ATG_GATA_CIS: Attagene CIS-FACTORIAL HepG2 Assay for human GATA Binding Protein (AID 2282944); conditions: HepG2 GATA cis-element reporter, Attagene multiplex mRNA; actives raise or lower the signal
# How it was run: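 Transient MRTU transfection, HepG2, 24 h compound exposure. Total RNA → oligo(dT) RT → PCR → 6-FAM primer extension → HpaI cut → CE. Bidirectional fit vs DMSO.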
structure (smiles),measurement,setting,value
[Cl][Eu]([Cl])[Cl],outcome,[1],inactive
same,outcome,[2],inactive
same,outcome,[3],inactive
same,outcome,[4],inactive
same,outcome,[5],inactive
same,outcome,[6],inactive
same,outcome,[7],inactive
same,outcome,[8],inactive
same,outcome,[9],inactive
same,outcome,[10],inactive
same,outcome,[11],inactive
same,outcome,[12],inactive
same,outcome,[13],inactive
same,outcome,[14],inactive
same,outcome,[15],inactive
same,AC50,[16],51.6 µM (active)
same,outcome,[17],inactive
same,outcome,[18],inactive
same,outcome,[19],inactive
same,outcome,[20],inactive
CC(C)(CO)COC(=O)C(C)(C)CO,outcome,[1],inactive
same,outcome,[2],inactive
same,outcome,[3],inactive
same,outcome,[4],inactive
same,outcome,[5],inactive
same,outcome,[6],inactive
same,outcome,[7],inactive
same,outcome,[8],inactive
same,outcome,[9],inactive
same,outcome,[10],inactive
same,outcome,[11],inactive
same,outcome,[12],inactive
same,outcome,[13],inactive
same,outcome,[14],inactive
same,outcome,[15],inactive
same,outcome,[16],inactive
same,outcome,[17],inactive
same,outcome,[18],inactive
same,outcome,[19],inactive
same,outcome,[20],inactive
CCN1CN(CC)CN(CC)C1,outcome,[1],inactive
same,AC50,[2],162 µM (active)
same,AC50,[3],175 µM (active)
same,AC50,[4],140 µM (active)
same,AC50,[5],139 µM (active)
same,outcome,[6],inactive
same,outcome,[7],inactive
same,outcome,[8],inactive
same,outcome,[9],inactive
same,outcome,[10],inactive
same,outcome,[11],inactive
same,outcome,[12],inactive
same,outcome,[13],inactive
same,outcome,[14],inactive
same,outcome,[15],inactive
same,outcome,[16],inactive
same,AC50,[17],175 µM (active)
same,outcome,[18],inactive
same,outcome,[19],inactive
same,outcome,[20],inactive
CC1=C(O)C(=O)C(C)O1 (stereo not drawn),outcome,[1],inactive
same,outcome,[2],inactive
same,outcome,[3],inactive
same,outcome,[4],inactive
same,outcome,[5],inactive
same,outcome,[6],inactive
same,outcome,[7],inactive
same,outcome,[8],inactive
same,outcome,[9],inactive
same,outcome,[10],inactive
same,outcome,[11],inactive
same,outcome,[12],inactive
same,outcome,[13],inactive
same,outcome,[14],inactive
same,outcome,[15],inactive
same,outcome,[16],inactive
same,outcome,[17],inactive
same,outcome,[18],inactive
same,outcome,[19],inactive
same,outcome,[20],inactive
CC(C)=CCl,outcome,[1],inactive
same,outcome,[2],inactive
same,outcome,[3],inactive
same,outcome,[4],inactive
same,outcome,[5],inactive
same,outcome,[6],inactive
same,outcome,[7],inactive
same,outcome,[8],inactive
same,outcome,[9],inactive
same,outcome,[10],inactive
same,outcome,[11],inactive
same,outcome,[12],inactive
same,outcome,[13],inactive
same,outcome,[15],inactive
same,outcome,[16],inactive
same,outcome,[17],inactive
same,outcome,[18],inactive
same,outcome,[19],inactive
same,outcome,[20],inactive
COc1ccc(C(=O)/C(Br)=C\C(=O)O)cc1,outcome,[1],inactive
same,outcome,[2],inactive
same,AC50,[3],129 µM (active)
same,AC50,[4],36 µM (active)
same,AC50,[5],27.8 µM (active)
same,outcome,[6],inactive
same,AC50,[7],26.4 µM (active)
same,outcome,[8],inactive
same,outcome,[9],inactive
same,outcome,[10],inactive
same,outcome,[11],inactive
same,outcome,[12],inactive
same,outcome,[13],inactive
same,AC50,[14],68 µM (active)
same,outcome,[15],inactive
same,outcome,[16],inactive
same,outcome,[17],inactive
same,outcome,[18],inactive
same,outcome,[19],inactive
same,outcome,[20],inactive
Cn1cccc1,outcome,[1],inactive
same,outcome,[2],inactive
same,outcome,[3],inactive
same,outcome,[4],inactive
same,outcome,[5],inactive
same,outcome,[6],inactive
same,AC50,[7],26.4 µM (active)
same,outcome,[8],inactive
same,outcome,[9],inactive
same,outcome,[10],inactive
same,outcome,[11],inactive
same,outcome,[12],inactive
same,outcome,[13],inactive
same,outcome,[14],inactive
same,outcome,[15],inactive
same,outcome,[16],inactive
same,outcome,[18],inactive
same,outcome,[19],inactive
same,outcome,[20],inactive
